# Test results: PubChem BioAssay AID1851 (National Center for Advancing Translational Sciences (NCATS), 2009)
# In all, about 16,000 compounds went through this assay and about 4,000 (25%) were called active. Roughly 26% stayed inconclusive and do not appear here. A selection follows. Values without a mark were called inactive. The call rests on the fitted dose curve; in most records, active means well fitted curve in the direction sought with a large enough effect; inconclusive means small, poorly fitted or top-dose-only effect, or effect the other way; inactive means no such curve, though single readings can be large or run the other way.
# Target: Cytochrome P450 2C9 (Homo sapiens) (UniProt P11712)
# Experiment: Cytochrome panel assay with activity outcomes
# Details: recombinant CYP, pro-luciferin dealkylation, luminescence, p450-cyp2c9; series mostly up to 57.1 µM
# On the % scale 0 is the no-effect control and ±100 the full control effect.
# Sequence of Cytochrome P450 2C9 (Homo sapiens) (P11712 whole entry, looked up): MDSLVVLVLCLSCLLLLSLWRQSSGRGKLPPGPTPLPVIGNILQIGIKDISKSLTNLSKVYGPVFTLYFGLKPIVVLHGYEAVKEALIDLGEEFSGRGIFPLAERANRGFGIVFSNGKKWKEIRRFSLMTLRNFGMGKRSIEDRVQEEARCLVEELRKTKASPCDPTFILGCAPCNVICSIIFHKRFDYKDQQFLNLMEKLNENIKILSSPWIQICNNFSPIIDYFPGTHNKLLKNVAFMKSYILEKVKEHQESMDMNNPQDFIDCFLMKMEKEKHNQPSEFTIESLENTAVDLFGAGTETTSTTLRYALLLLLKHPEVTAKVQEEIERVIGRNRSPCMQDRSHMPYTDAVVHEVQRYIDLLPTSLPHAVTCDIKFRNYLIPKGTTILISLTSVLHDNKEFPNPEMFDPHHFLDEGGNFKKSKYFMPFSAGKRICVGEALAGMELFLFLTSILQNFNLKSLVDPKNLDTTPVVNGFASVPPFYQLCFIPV
SMILES,"activity, negative = inhibition",AC50
N[C@@H](CCCP(=O)(O)O)C(=O)O,–,inactive
CC(C(=O)NC1CCCC1)N(C(=O)c1snc(C(N)=O)c1N)c1ccc2c(c1)OCCO2 (stereo not drawn),–,12.6 µM (active)
CCOC(=O)c1c(NC(=O)c2ccc(N3CCOCC3)c([N+](=O)[O-])c2)sc(C)c1C,–,inactive
CS(=O)(=O)Nc1cccc(-c2nccc(-n3ccnc3)n2)c1,-8.16% [at 2.29 µM],–
CN1CCC2(CC1)CCN(C(=O)c1cc(C(F)(F)F)cc(C(F)(F)F)c1)CC2,–,inactive
CN1CCc2cc3c(cc2[C@@H]1[C@@H]1C(=O)Oc2c1ccc1c2OCO1)OCO3,–,12.6 µM (active)
CC(C)(CO)Cc1cc(C(C)(C)C)c(O)c(C(C)(C)C)c1,–,inactive
CO[C@H]1C=CO[C@]2(C)Oc3c(C)c(O)c4c(O)c(c5c(c4c3C2=O)NC2(CCN(CC(C)C)CC2)N=5)=NC(=O)C(C)=CC=C[C@@H](C)[C@@H](O)[C@@H](C)[C@@H](O)[C@@H](C)[C@@H](OC(C)=O)[C@@H]1C,–,inactive
Cc1[nH]nc(N2CCCCCC2)c1[N+](=O)[O-],–,17.8 µM (active)
COCCn1c(=O)c(C)nc2cnc(Oc3cccc(Cl)c3)nc21,–,12.6 µM (active)
O=C(Nc1ccnc(-c2cccnc2)n1)c1ccccc1Cl,–,15.8 µM (active)
CCOC(=O)CSC1=C(C#N)C(c2sccc2C)C(C(C)=O)=C(C)N1 (stereo not drawn),–,1.78 µM (active)
Cc1ncc([N+](=O)[O-])n1CCO,–,inactive
CN(C)Cc1cc(C(C)(C)C)ccc1-c1ccc(C(C)(C)C)cc1CN(C)C,12.6% [at 11.4 µM],–
C=C1c2cccc(O)c2C(O)=C2C(=O)[C@@]3(O)C(O)=C(C(N)=O)C(=O)[C@@H](N(C)C)[C@@H]3[C@@H](O)[C@H]12,–,inactive
OCCNc1ncnc2c1ncn2[C@@H]1O[C@@H](CO)[C@H](O)[C@@H]1O,8.16% [at 11.4 µM],–
NC(N)=NC(N)=Nc1cccc(Cl)c1,–,inactive
CCN1CCC[C@@H](OC(=O)C(c2ccccc2)c2ccccc2)C1,-2.59% [at 25.6 µM],–
O=C(NOC(=O)c1cc(Br)ccc1Cl)c1cccs1,–,inactive
COc1cccc(OC)c1OCCNC[C@@H]1COc2ccccc2O1,–,inactive
Cc1ccccc1C(=O)c1c[nH]c(C(=O)NCC2CCCO2)c1 (stereo not drawn),–,inactive
O=C1[C@H]2[C@H]3[C@H](O)[C@H](O)C/C(=N/OC[C@@H](O)COCc4ccco4)[C@@H]3CC[C@@H]2C(=O)N1C1CCCCC1,-9.96% [at 11.4 µM],–
Cc1ccccc1CN1C2=NCCN2C(=O)C2=C1CCN(Cc1ccccc1)C2,-1.36% [at 11.4 µM],–
CCN(CC)CCNC(=O)c1cc(S(C)(=O)=O)ccc1OC,–,inactive

SMILES,"activity, negative = inhibition",AC50
O=C(Cn1cnc2ccccc2c1=O)NCCC(=O)Nc1ccc2c(c1)OCCO2,–,6.31 µM (active)
CCC(NC(=O)c1ccccc1NC(=O)c1ccco1)C(=O)NC1CCCCC1 (stereo not drawn),–,7.08 µM (active)
c1ccc(-c2nc(NCc3cccnc3)c3ccccc3n2)cc1,–,3.55 µM (active)
Cc1cnc(CNc2ncncc2-c2cccc(C#N)c2)cn1,-1.84% [at 2.29 µM],–
C[C@@H]1O[C@H](O[C@@H]2[C@H](C)O[C@H](O[C@@H]3[C@H](C)O[C@H](O[C@H]4CC[C@]5(C)[C@@H](CC[C@@H]6[C@H]5C[C@@H](O)[C@]5(C)[C@@H](C7=CC(=O)OC7)CC[C@]65O)C4)C[C@@H]3O)C[C@@H]2O)C[C@H](O)[C@@H]1O,–,inactive
Cc1n[nH]c(=S)n1/N=C/c1ccccc1OCc1ccc(Cl)cc1,–,inactive
COc1ccc2[nH]cc(CCNc3ncncc3-c3ccccc3C(F)(F)F)c2c1,–,0.1 µM (active)
C/C(CCN1CCc2nc(-c3ccccc3)c(-c3ccccc3)cc2C1)=N\OC[C@@H](O)COCc1ccco1,-7.86% [at 11.4 µM],–
CC(C)(C)N1C(=O)[C@H]2[C@@H]3[C@H](O)C=CC(=O)[C@H]3CC[C@H]2C1=O,3.18% [at 11.4 µM],–
Cc1ccc(S(=O)(=O)NCc2ccccc2)cc1,–,inactive
COc1ncc2nc(CCc3ccccc3)c(=O)n(CCC#N)c2n1,–,inactive
O=Nc1c(O)n(Cc2ccc(Cl)c(Cl)c2)c2ccccc12,–,5.62 µM (active)
CCN1C(=O)[C@H]2[C@@H]3[C@H](O)C=CC(=O)[C@H]3CC[C@H]2C1=O,17.9% [at 11.4 µM],–
Cn1c(=O)n(CCC(=O)O)c2ccccc21,–,inactive
CC(=O)NN1C(=O)c2ccc(Oc3ccc([N+](=O)[O-])cc3)cc2C1=O,–,inactive
Cc1ccc2nc(Nc3ccccc3O)nc(-c3ccccc3)c2c1,–,8.91 µM (active)
O=C(Nc1cccc(F)c1)N1CCC2(CC1)CCN(C(=O)c1ccco1)CC2,–,inactive
CCO/C([O-])=N/c1c[n+](N2CCOCC2)no1,–,inactive
Cc1cc(Nc2ccccc2)nc(N)n1,–,inactive
COc1ncc2nc(-c3cccc(C#N)c3)c(=O)n(CCC#N)c2n1,–,inactive
COc1ccc(-n2c(=O)c(C)nc3cnc(OC)nc32)cc1,–,inactive
CCC/C=C(\CCC)C(NC(=O)c1ccc(C(=O)OC)cc1)c1ccc(C(=O)OC)cc1 (stereo not drawn),–,2 µM (active)
Clc1ccc(/C=N/Nc2nnc(-c3ncc[nH]3)c3ccccc23)cc1,–,5.01 µM (active)
CC1CCCC(C)N1C(=O)C1CC(c2ccc(F)cc2)=NO1 (stereo not drawn),–,10 µM (active)

SMILES,"activity, negative = inhibition",AC50
CCNc1ncc2nc(-c3ccc(F)cc3)c(=O)n(CCC#N)c2n1,–,inactive
CN(C)c1cc2c(Nc3ccc4c(cnn4Cc4ccccc4)c3)ncnc2cn1,–,12.6 µM (active)
O=c1c(-c2ccc(F)cc2)nc2cncnc2n1-c1ccccc1,–,inactive
Cc1cc(-c2ccc(Cl)cc2)oc(=O)c1NC(=O)c1ccccc1,–,inactive
NS(=O)(=O)c1cc(C(=O)O)cc(N2CCCC2)c1Oc1ccccc1,–,inactive
Cc1ccc(C2C3=C(CCCC3=O)Nc3nc(SCC(=O)NCc4ccco4)[nH]c(=O)c32)cc1 (stereo not drawn),–,5.01 µM (active)
CC(=O)N[C@@H](c1ccccc1)[C@]1(C)C[C@H]1[C@@H](C)C(=O)Nc1ccc2ccccc2c1,–,6.31 µM (active)
CO[C@@H]1COC(=O)[C@@H](CCSC)NC(=O)C/C=C\[C@@H](C)COC(=O)CCC[C@H]1C,-5.5% [at 11.4 µM],–
CCCCCC(=O)N1CC2(CC(c3cccc(NC(=O)c4ccccc4)c3)=NO2)C[C@@H]1C(N)=O (stereo partly drawn),–,inactive
CCCCCN1CC(O)=C(c2nc(-c3ccc(Cl)cc3)cs2)C1=N,–,0.631 µM (active)
COc1ccc2[nH]cc(CCNc3ncncc3-c3ccccc3Cl)c2c1,–,0.2 µM (active)
CCOC(=O)[C@H](CCc1ccccc1)N[C@@H](C)C(=O)N1CCC[C@H]1C(=O)O,28% [at 25.6 µM],–
CC1(C)NC(=O)N(c2ccc([N+](=O)[O-])c(C(F)(F)F)c2)C1=O,–,inactive
O=C(CSc1c[nH]c2ccccc12)N1CCOCC1,–,inactive
Cc1ccc(Cn2nnc3c(=O)[nH]c(C4CCN(C(=O)Cc5cccs5)CC4)nc32)cc1,–,0.708 µM (active)
C[C@@H](C(=O)Nc1ccc2ccccc2c1)[C@H]1C[C@]1(C)[C@H](NC(=O)c1cnccn1)c1ccccc1,–,5.01 µM (active)
CC(=O)CC(=O)Nc1ccc2ccccc2c1,21.1% [at 11.4 µM],–
Cc1ccc(C)c(CN2C(=O)C3CCCN3c3ccc(C#N)cc32)c1 (stereo not drawn),–,7.08 µM (active)
Cc1ccc(C)c(NC(=O)c2ncn[nH]2)c1,–,inactive
O=C(c1ccco1)N1CCC2(CC1)CN(c1ccccn1)C2,–,inactive
COC(=O)c1cc(Br)c(=O)n(CCc2ccc(O)cc2)c1,–,12.6 µM (active)
O=C(O)CCNc1ncnc2nc[nH]c12,23.7% [at 11.4 µM],–
Cn1c(=O)c2c(ncn2CCO)n(C)c1=O,–,inactive
CCOC(=O)C(CC)(CC)C(=O)/C=C/c1ccc(Br)cc1,–,5.01 µM (active)

SMILES,"activity, negative = inhibition",AC50
C#CCOCCCC(=O)O,14.4% [at 11.4 µM],–
CCCS(=O)(=O)N1CCCC(C(=O)N2CCN(C(=O)OCC)CC2)C1 (stereo not drawn),–,inactive
Cc1cc(C)c(C#N)c(Oc2ccccc2)n1,–,inactive
CO[C@]1(NC(=O)[C@H](C(=O)O)c2ccc(O)cc2)C(=O)N2C(C(=O)O)=C(CSc3nnnn3C)CO[C@H]21,12.5% [at 25.6 µM],–
CCCC(=O)Nc1nc(-c2ccc3c(c2)CCN3S(C)(=O)=O)cs1,–,inactive
CC(=O)N1CCC2(CC1)CCN(C(=O)Nc1cccc(F)c1)CC2,–,inactive
Cc1c(C(=O)NN2CCN(C)CC2)cccc1[N+](=O)[O-],–,inactive
Cc1cccc(C)c1NC(=O)[C@H](C)N,10.2% [at 25.6 µM],–
Cc1ccsc1/C=N/Nc1nc(Cl)c(Cl)cc1Cl,–,inactive
CCN(CC)CC[n+]1ccc2c(C)c3[nH]c4ccccc4c3c(C)c2c1,3.85% [at 11.4 µM],–
Cc1cc(NC(=O)C2=C(O)c3ccccc3S(=O)(=O)N2C)no1,–,inactive
CC(=O)Nc1nnc(CCN2CCCCC2)s1,–,inactive
Clc1ccccc1-c1nc(NCc2cccnc2)c2ccccc2n1,-14.1% [at 2.29 µM],–
O=C(CCc1ccc(S(=O)(=O)NC2CCCCC2)cc1)N(Cc1ccccc1)Cc1ccccc1,–,1 µM (active)
CN1CCCC2(CCN(S(=O)(=O)c3ccccc3)CC2)C1,–,inactive
O=C(Cn1cc(C(F)(F)F)ccc1=O)N1CCN(S(=O)(=O)c2ccccc2)CC1,–,inactive
N[C@H](Cc1ccc(Cl)cc1)C(=O)O,–,inactive
N#CCCn1c(=O)cnc2cnc(Oc3ccccc3)nc21,–,inactive
C/C(=N/O)[C@@H]1C[C@H](CC(=O)O)C1(C)C,-6.68% [at 11.4 µM],–
CC(C)CC1NC(=S)N(C2CCCCC2)C1=O (stereo not drawn),–,17.8 µM (active)
CCCC[S@@](=N)(=O)CC[C@@H](N)C(=O)O,–,inactive
